# Measured values taken from PubChem BioAssay AID651784 (National Center for Advancing Translational Sciences (NCATS), 2012).
# Results filed as inconclusive are left out. Active and inactive are the calls of the source. The call rests on the fitted dose curve; in most records, active means well fitted inhibition curve with a large enough effect; inconclusive means small, poorly fitted or top-dose-only effect; inactive means no such curve, though single readings can be large or run the other way.
# Test: Acumen qHTS Assay for Inhibitors of the mTORC1 Signaling Pathway in MEF (Tsc2-/-, p53-/-) Cells: Hit Validation;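 further: phospho-rpS6 Ser235/236 immunofluorescence normalized to propidium iodide cell count; nearly all actives have a fitted effect of over 65% in size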;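 on activity change, negative = inhibition: cells exposed to compound for 24 hours; plate controls were DMSO for no effect and 7.5 nM rapamycin control for full effect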
# Conditions: Acumen imaging; activity change, negative = inhibition: at 37.3 µM (top of the series)
# Potency means the concentration at half of the fitted maximal effect.
Compound,"activity change, negative = inhibition",Potency
O=C(CN1C(=O)C(c2ccc(F)cc2)=NC12CCCCCC2)Nc1ccccc1Cl,12.4%,–
COC(=O)c1ccccc1NC(=O)CCS(=O)(=O)c1nc(-c2ccc3c(c2)OCO3)cc(C(F)(F)F)n1,-88.3%,–
COc1ccc(Cl)cc1S(=O)(=O)NCc1ccc2c(c1)CCN2C(=O)c1cccc(C)c1,-22.6%,–
COc1ccc(OC)c(NC(=O)c2nc(S(=O)(=O)Cc3ccc(F)cc3)ncc2Cl)c1,–,2.07 µM (active)
CCc1ccc(NC(=O)CSc2nccn2C2CCCC2)cc1,-3.21%,–
CCCCS(=O)(=O)c1oc(-c2cccs2)nc1S(=O)(=O)c1ccccc1,–,2.07 µM (active)
Cc1nn(CCCC(=O)NCc2ccccc2)c(=O)c2c1sc1ccccc12,13.7%,–
COc1ccc(CNC(=O)c2nc(S(=O)(=O)Cc3ccccc3)ncc2Cl)cc1,-99.8%,–
COc1ccc(NC(=O)CSc2nc3ccccc3nc2N2CCC(C)CC2)cc1,6.7%,–
COc1ccc2c(c1)CCc1c(C(=O)Nc3c(C)nn(Cc4ccc(Cl)cc4)c3C)noc1-2,-75.9%,–
CCc1nn(CC(=O)NCc2ccccc2Cl)c(=O)c2cccn12,3.65%,–
CCOc1ccc(S(=O)(=O)N(C(C)=O)c2ccc3oc(C)c(C(=O)OC)c3c2)cc1,-69.9%,–
Cc1nn(C(C)C(=O)NC2CCC(C)CC2)c(=O)c2c1sc1ccccc12 (configuration not stated),-5.69%,–
CCc1ccc(S(=O)(=O)N(C(=O)c2ccncc2)c2ccc3oc(C)c(C(=O)OC)c3c2)cc1,–,11.7 µM (active)
CCOCc1cc(CN2CCN(c3ccccc3OC)CC2)c(O)c2ncccc12,–,5.21 µM (active)
CCC(C)S(=O)(=O)c1oc(-c2cccs2)nc1S(=O)(=O)c1ccccc1 (configuration not stated),–,0.927 µM (active)
CCOc1ccccc1NS(=O)(=O)c1ccc(-c2cnc(C3CC3)o2)cc1,–,0.464 µM (active)
Cc1ccc(-c2nnc(Nc3ccc(O)cc3)c3ccccc23)cc1S(=O)(=O)N1CCCCC1,-11.6%,–
CCOC(=O)C1CCN(C(=O)CSc2c3c(nc4ccc(Cl)cc24)CCCC3)CC1,-5.08%,–

Compound,"activity change, negative = inhibition",Potency
COc1cc(Cl)c(C)cc1Nc1c2c(nc3ccccc13)CCC2,–,0.927 µM (active)
CCN1CCN(C(=O)Cn2ncc3c4ccccc4n(Cc4c(C)cc(C)cc4C)c3c2=O)CC1,-17.5%,–
CCOC(=O)c1ccc(-c2ccc(/C=C(\C#N)c3nc4ccc(C)cc4[nH]3)o2)cc1,–,4.14 µM (active)
CCOC(=O)C(Cc1c[nH]c2ccccc12)NC(=O)COc1ccc(Cl)cc1 (configuration not stated),-4.4%,–
CCCN1C(=O)C(Cc2nc3ccccc3c(=O)n2CC)c2cc(Br)ccc21 (configuration not stated),4.78%,–
COc1cc(OC)cc(C(=O)NCCc2csc(-c3cccc(C)c3)n2)c1,-7.07%,–
Cc1ccc(C)c(Cn2c3ccccc3c3cnn(CC(=O)NC(C)CCc4ccccc4)c(=O)c32)c1 (configuration not stated),–,7.36 µM (active)
Cc1ccc(NC(=O)COc2ccc(-c3nn(C)c(=O)c4ccccc34)cc2)c(C)c1,-44.6%,–
O=S(=O)(NCC(c1ccco1)N1CCN(c2ccc(F)cc2)CC1)c1ccccc1 (configuration not stated),12.9%,–
O=C(CCS(=O)(=O)c1nc(-c2cccs2)cc(C(F)(F)F)n1)Nc1cccc(O)c1,-112%,–
CCS(=O)(=O)c1ncc(Cl)c(C(=O)NCc2ccc(OC)cc2)n1,–,6.56 µM (active)
COc1ccc(OCC(O)Cn2c(=N)n(CCN3CCCCC3)c3ccccc32)cc1 (configuration not stated),–,16.5 µM (active)
CCC1CCc2nc3sc(C(=O)Nc4ccc(C)cc4)c(N)c3cc2C1 (configuration not stated),–,8.26 µM (active)
CCOC(=O)N1CCN(Cc2nc3cc(NC(=O)c4ccc([N+](=O)[O-])cc4)ccc3n2C(C)C)CC1,-17.8%,–
Cc1cccc(NS(=O)(=O)c2ccc3[nH]c4c(c3c2)CCCCCC4)c1,–,5.21 µM (active)
CCOc1ccccc1Nc1nc(-c2cccc(Cl)c2)c2c(n1)-c1ccccc1OC2,-15.1%,–
O=C(NCCN1CCN(c2cccc(Cl)c2)CC1)Nc1ccccc1C(F)(F)F,-3.27%,–
CCCC1=Nc2cc(C(=O)NCc3ccccc3)ccc2Sc2ccccc21,–,4.14 µM (active)
